Screening results (PubChem)
Anthrax LF prot – anthrax lethal factor protease inhibition. AID 588501. inhibition, % at 10 µM. hit rate 0.12% among 360,000. multiplex microsphere protease cleavage assay, LF. P15917
FBA Mtb inh – Mtb fructose-bisphosphate aldolase inhibition. inhibition, % at 1 µM. hit rate 2.3% among 360,000. P9WQA3. purified M. tuberculosis FBA, fluorescence read-out; in the data active means inhibition above about 27%
Target sequence (P9WQA3 whole entry, looked up): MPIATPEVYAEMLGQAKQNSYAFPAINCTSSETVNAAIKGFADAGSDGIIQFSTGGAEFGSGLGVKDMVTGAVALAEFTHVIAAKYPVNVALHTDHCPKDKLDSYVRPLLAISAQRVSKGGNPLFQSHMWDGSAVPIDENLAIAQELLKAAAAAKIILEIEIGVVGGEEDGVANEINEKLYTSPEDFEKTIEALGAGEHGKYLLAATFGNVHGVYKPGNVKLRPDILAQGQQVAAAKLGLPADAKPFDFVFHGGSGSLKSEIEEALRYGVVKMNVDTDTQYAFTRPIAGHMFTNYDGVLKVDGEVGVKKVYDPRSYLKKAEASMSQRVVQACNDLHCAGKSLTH
BoNT F protease – blocks Botulinum neurotoxin F light chain protease; Multiplex microsphere protease cleavage assay, flow cytometry; inhibition, % at 10 µM; hit rate 0.22% among 360,000; in the data active means inhibition above about 35%, passing the limit was not always enough; inconclusive means no clear call, values can overlap the other calls
Autofluor counter – counter-screen for toxin protease inhibitors: compound fluorescence; compound autofluorescence counterscreen, microsphere flow cytometry; active compounds read high; fluorescence intensity (test concentration not listed); hit rate 3.1% among 360,000; AID 624483; in the data active means fluorescence intensity above about 16000; inconclusive means no clear call, values can overlap the other calls
BoNT-A LC inh2 – BoNT A light chain protease inhibition; multiplex microsphere protease substrate cleavage, flow cytometry; inhibition, % at 10 µM; hit rate 0.17% among 360,000
GDH-TPI inh – GDH-TPI coupled enzyme inhibition counter-screen; inhibition, % at 4.8 µM; AID 588335; GDH-TPI coupled enzyme counterscreen, NADH absorbance; hit rate 1.2% among 360,000; in the data active means inhibition above about 30%
Large screens that a line does not name were inactive. Only some compounds are listed: those with a hit (about 6.6% of all), similar ones and a draw of the others. Unless noted, no stated cut-off is given here; in the data, active means inhibition above about 30%; inconclusive means no clear call, values can overlap the other calls; inactive means below that.

O=Cc1ccc(-c2cccs2)s1	FBA Mtb inh active
CCCc1ccc2ccc3ccccc3c2n1	none (no result: GDH-TPI inh)
CCN(CC)c1ccc(C=Nc2ccc(C)cc2C)c(O)c1	BoNT-A LC inh2 36.8
CCn1c(Cc2ccccc2)nnc1SCC(=O)N1CCCC1=O	none
C[C@H](NC(=O)c1cc2cc(Cl)ccc2n1C)C(=O)N1CCC[C@H]1C(=O)O	none
COc1ccc(-c2cnc3c(NC=O)cc(-c4cccc(NS(C)(=O)=O)c4)cn23)cc1OC	none
CCc1nc2ccc(C)cc2c(C(=O)NC2CCCCC2C)c1C (stereo unspecified)	Autofluor counter 18786, BoNT-A LC inh2 inconclusive
Cc1cc(N2CCN(c3ccccc3)CC2)nc(N)n1	Autofluor counter 20567, BoNT-A LC inh2 inconclusive
Cc1cccc(C(=O)N2N=C(c3ccc(NS(C)(=O)=O)cc3)CC2c2cccs2)c1 (stereo unspecified)	none
Cc1ccc(-c2ccc(/C=N/NC(=O)CN3CCCC3)o2)cc1Cl	none
COCCNC(=S)N/N=C(\C)c1ccccc1OC	none
CCOC(=O)Cc1nnc(NC(=O)CCc2ccccc2)s1	none
Cc1cccc(NC(=O)C2CCCN2C(=O)OCC(C)C)c1C (stereo unspecified)	Autofluor counter 21398
NC1=Nc2ccccc2Oc2ccccc21	Autofluor counter 16347, BoNT-A LC inh2 inconclusive
N=C1/C(=C/c2coc3ccccc3c2=O)C(=O)N=C2SC(c3ccco3)=NN12	BoNT F protease inconclusive
CCOC(=O)c1cc2c(=O)n3ccccc3nc2n(Cc2ccco2)c1=NC(=O)c1ccccc1OCC	FBA Mtb inh 173
C[C@@H](c1ccccc1)N1C[C@@H](COCc2ccccc2)Oc2cc(N3CCC[C@@H]3CO)ccc2S1(=O)=O	none (no result: FBA Mtb inh, GDH-TPI inh)
CCOC(=O)N1CCN(C(=O)c2ccccc2NC(=O)c2ccc(OC)cc2)CC1	Autofluor counter 23728
O=C(CCS(=O)(=O)c1cccs1)Nc1ccc(C(=O)NCc2cccs2)cc1	Autofluor counter 22948
COc1ccccc1CN(C)C(=O)c1sccc1-c1ccccc1	none
N#Cc1nc(-c2ccc([N+](=O)[O-])cc2)oc1N1CCCCC1	none
COc1ccc(/C=C(/NC(=O)c2ccccc2)C(=O)NCc2ccncc2)cc1	none
CCC1CCCCN1C(=O)c1cc2c(=O)n3cccc(C)c3nc2s1 (stereo unspecified)	none
Cc1ccc(C2CC(c3ccccc3)=NN2c2ccc(S(N)(=O)=O)cc2)cc1 (stereo unspecified)	FBA Mtb inh active
NS(=O)(=O)c1ccc(CCNC(=O)c2cc(-c3ccc(Br)cc3)nc3ccccc23)cc1	none
COc1cc(C)nc(NC(=S)N(C)C(=O)c2ccccc2)n1	none (no result: Anthrax LF prot, BoNT F protease, Autofluor counter, BoNT-A LC inh2)
CCOC(=O)C(O)(c1ccc(NC(=O)NC2CCCCC2)cc1)C(F)(F)F (stereo unspecified)	Autofluor counter 23646
Cc1ccc(S(=O)(=O)/N=C/c2ccc(N(C)C)cc2)cc1	GDH-TPI inh 35
CC(=O)c1ccc(OCc2cc(C(=O)N3CC4C[C@@H]5CC3C[C@H](C4)C5)no2)cc1	none
Cc1ccc(S(=O)(=O)N2CCN(c3nc(C(C)C)c4c(c3C#N)CC(C)(C)OC4)CC2)cc1	Autofluor counter 22172
CCOC(=O)N1CCN(C(=O)CCCn2c(=S)[nH]c3ccc(Br)cc3c2=O)CC1	Autofluor counter 20951, BoNT-A LC inh2 inconclusive
Cc1ccc(-c2csc(=S)n2CC(=O)OCC(=O)NCc2ccco2)cc1	none
O=C(CSc1nc2scc(-c3ccco3)c2c(=O)n1-c1ccccc1)N1CCOCC1	Autofluor counter 21589
Cc1cc(NC(=O)c2c([N+](=O)[O-])cnn2C)no1	Autofluor counter 20559
O=c1c2ccccc2nc(/C=C/c2ccccc2)n1CCCO	GDH-TPI inh 35.0
Cc1cccc2nc(Cn3c(=O)n(CCC(=O)NCc4ccco4)c(=O)c4sccc43)cc(=O)n12	Autofluor counter 20173
CNc1cncc(C(=O)O)c1	none
COc1cc2c(C(=O)N3CCN(c4cccc(Cl)c4)CC3)cn(CC(C)C)c(=O)c2cc1OC	BoNT F protease 38.0
Nc1ccc(C#Cc2ccc3oc4ccccc4c(=O)c3c2)cc1	none
C=CCSC1=C(C#N)C(c2ccccc2Cl)CC(=O)N1 (stereo unspecified)	none
COc1ccc(C2=NS(=O)(=O)N(C)C(C(=O)N3CCC(C)CC3)=C2)cc1	GDH-TPI inh 31
Cc1occc1-c1nnc(SCC(=O)Nc2nc3ccccc3s2)o1	Autofluor counter 19093
CC(C)(C)NC(=O)NC(=O)COC(=O)Cc1coc2ccc3ccccc3c12	none
COc1ccc(CCNC(=O)C2CCC(=O)N2Cc2ccccc2Cl)cc1OC (stereo unspecified)	none
C=CCNC(=S)NNC(=O)c1cccc2ccccc12	Autofluor counter 21284
CCOC(=O)/C(=N\Nc1cc(Cl)ccc1Cl)N1CCN(CC)CC1	none
O=C(Oc1coc(CSc2ncccn2)cc1=O)c1ccccc1[N+](=O)[O-]	none
O=C(NCCc1ccccc1)c1cccc(NC(=O)C2CCCC2)c1	none
O=C(Nc1ccccc1)N1CCN(c2cccc(C(F)(F)F)c2)CC1	none
Cc1nc(N2CCN(c3ccccc3)CC2)nc2c1C(=O)CC(c1ccccc1)C2 (stereo unspecified)	Autofluor counter 17903
CCc1nnc(NS(=O)(=O)c2ccc(NC(=S)NC(=O)/C=C/c3ccccc3)cc2)s1	none
CC1=NN(c2ccc(C(=O)O)cc2)C(=O)/C1=C\c1ccc(OC(=O)c2cccs2)cc1	none
CSc1nc(Cl)cc(Nc2ccc(O)cc2)n1	none
CCS(=O)(=O)CCSC1OC(COC(C)=O)C(OC(C)=O)C(OC(C)=O)C1OC(C)=O (stereo unspecified)	none
CCCn1nnnc1-c1ccc(Cl)cc1	Autofluor counter 19416
O=C(Nc1cccc(Cn2cccn2)c1)c1cc2c(s1)CCCC2	Autofluor counter 16682
Cc1ccc(NC(=O)COC(=O)CN2CCSC2=O)cc1Cl	none
CC(OC(=O)CN(C)S(=O)(=O)c1ccc(Cl)cc1)C(=O)Nc1cccc(Cl)c1 (stereo unspecified)	none
COc1cc(OC)cc(C(=O)N(CN2CCCC2=O)c2ccccc2OC)c1	Autofluor counter 18589
COc1ccc(-n2c(C)nc3cc(C(=O)NCc4ccco4)ccc32)cc1	none
CCOC(=O)CC(C#N)c1cn(C)c2ccccc12 (stereo unspecified)	none
Cn1c(N2CCNCC2)nc2ccccc21	Autofluor counter 19898
CCc1nnc(NS(=O)(=O)c2ccc(NC(=S)NC(=O)/C=C/c3ccc(C(C)C)cc3)cc2)s1	GDH-TPI inh 31.7
Cc1cc2nc(-c3nnnn3Cc3ccccc3)c(=O)[nH]c2cc1C	none (no result: FBA Mtb inh, GDH-TPI inh)
